The source made the active and inactive calls. Unless noted, no rule for the calls is given here.

A short description of test [1]: HepG2 liver cancer cell viability effects, profiling panel, resazurin fluorescence, 24 h, PK04 Diversity Set (AID 1172). Also: test concentration not given here. To be noted: higher = more signal.
A short description of test [2]: basal S. cerevisiae growth modulation, no modifier, primary screen, OD600, strain BY4716, 24 h, basal condition (AID 1173). To be noted: OD600, 24 h, higher = more signal, called active from +8 up or from −8 down.
Test [3] is described as follows: MM1S myeloma cell viability, profiling panel, resazurin fluorescence, basal, 24 h, PK04 Diversity Set (AID 1174).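 Also: MM1S multiple myeloma cell line; test concentration not given here.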 The conditions noted are these: higher = more signal, called active from +8 up or from −8 down.
For test [4], the target named is Dihydroorotate dehydrogenase (quinone), mitochondrial (Plasmodium falciparum (isolate 3D7)) (UniProt Q08210). The test is described as follows: PfDHODH enzyme inhibitors, primary screen, biochemical, C-terminal His tag, absorbance 600 nm (AID 1175).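 Also: recombinant parasite enzyme with a five histidine tag at its C terminus; test concentration not given here.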 The conditions noted are these: DCIP absorbance 600 nm, higher = more signal, called active from +8 up or from −8 down.
Chain of Dihydroorotate dehydrogenase (quinone), mitochondrial (Plasmodium falciparum (isolate 3D7)) (Q08210 whole entry, looked up): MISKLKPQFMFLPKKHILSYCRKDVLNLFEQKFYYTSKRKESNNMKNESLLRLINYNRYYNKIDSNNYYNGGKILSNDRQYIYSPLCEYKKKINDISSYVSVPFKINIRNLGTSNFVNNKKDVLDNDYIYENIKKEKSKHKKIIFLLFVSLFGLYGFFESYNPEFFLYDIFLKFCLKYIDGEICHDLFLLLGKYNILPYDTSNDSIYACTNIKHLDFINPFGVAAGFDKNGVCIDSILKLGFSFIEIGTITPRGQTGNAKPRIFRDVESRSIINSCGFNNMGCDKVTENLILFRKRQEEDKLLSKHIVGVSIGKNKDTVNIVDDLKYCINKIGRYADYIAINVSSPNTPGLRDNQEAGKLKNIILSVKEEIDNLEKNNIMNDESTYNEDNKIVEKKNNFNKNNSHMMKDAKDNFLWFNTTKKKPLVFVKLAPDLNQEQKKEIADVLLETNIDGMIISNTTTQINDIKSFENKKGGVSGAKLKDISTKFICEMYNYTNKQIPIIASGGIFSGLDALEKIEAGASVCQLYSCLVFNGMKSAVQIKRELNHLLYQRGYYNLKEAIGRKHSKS

The nature of test [5]: P. aeruginosa biofilm formation inhibitors, primary screen, strain PAO1, LB-PBS medium, absorbance 600 nm (AID 1176). Also: test concentration not given here. To be noted: P. aeruginosa PAO1 growth/biofilm, A600, 12 h; higher = more signal.
The nature of test [6]: S. cerevisiae RM11-1a growth modifiers, primary screen, strain RM11-1a, OD600, basal, 24 h (AID 1177).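 Also: cultures grown under basal conditions with no added stressor; test concentration not given here.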 The conditions noted are these: OD600, 24 h, higher = more signal, called active from +8 up or from −8 down.
The nature of test [7]: E. coli acrAB mutant growth effects, primary screen, E. coli filamentation inducers, strain DRC39, OD650, 24 h (AID 1178).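 Also: growth measured as culture turbidity by optical density at 650 nm; test concentration not given here.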 The conditions noted are these: higher = more signal, called active from +8 up or from −8 down.
The nature of test [8]: E. coli acrAB mutant growth effects, primary screen, E. coli filamentation inducers, strain DRC39, OD650, 48 h (AID 1179).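 Also: screen aims at cell division blockers that make cells filament.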 To be noted: E. coli DRC39 delta-acrAB growth, higher = more signal, called active from +8 up or from −8 down.
A short description of test [9]: RPMI8226 myeloma cell viability, profiling panel, resazurin fluorescence, basal, 24 h, PK04 Diversity Set (AID 1180).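 Also: RPMI8826 multiple myeloma cell line at 5000 cells per well; test concentration not given here.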 The conditions noted are these: higher = more signal.
The target of test [10] is E3 ubiquitin-protein ligase XIAP (Homo sapiens) (UniProt P98170). The test is described as follows: XIAP binders, primary screen, biophysical, small-molecule microarray, fluorescence 635 nm (AID 1181).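 Also: score merges 667 nm emission and signal to noise over triplicate slides.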 The conditions noted are these: small-molecule microarray binding, higher = more signal.
Chain of E3 ubiquitin-protein ligase XIAP (Homo sapiens) (P98170 whole entry, looked up): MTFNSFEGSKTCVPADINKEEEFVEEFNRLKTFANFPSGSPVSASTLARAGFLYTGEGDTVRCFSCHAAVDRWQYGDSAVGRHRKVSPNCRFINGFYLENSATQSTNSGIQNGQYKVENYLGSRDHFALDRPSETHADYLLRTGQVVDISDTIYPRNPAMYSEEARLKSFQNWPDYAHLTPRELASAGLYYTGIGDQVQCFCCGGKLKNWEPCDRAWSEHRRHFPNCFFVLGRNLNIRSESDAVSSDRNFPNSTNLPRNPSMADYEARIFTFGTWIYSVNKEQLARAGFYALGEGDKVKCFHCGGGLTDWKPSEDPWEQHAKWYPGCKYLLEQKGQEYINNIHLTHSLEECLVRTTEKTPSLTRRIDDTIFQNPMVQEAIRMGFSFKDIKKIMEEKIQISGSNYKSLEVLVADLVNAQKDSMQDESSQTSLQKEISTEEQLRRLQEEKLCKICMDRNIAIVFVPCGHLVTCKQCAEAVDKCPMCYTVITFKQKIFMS

Take `COC(=O)[C@]1(CCC(=O)OC(C)(C)C)N=C(c2ccc(OCCCO)cc2)O[C@@H]1c1ccccc1`: the z-score was -0.134 in test [1]; -0.761 (inactive) in test [2]; -0.671 (inactive) in test [3]; 0.438 (inactive) in [5]; 0.504 (inactive) in test [6]; 3.37 (inactive) in test [7]. Also, the z-score in [8] is 0.648 (inactive); in test [9], -1.47. The composite z-score in test [4] is -0.134 (inactive); in test [10] it was 0.153.
Consider `COC(=O)[C@@]1(Cc2ccccc2)[C@H]2c3cc(C(=O)N(C)C)n(CCc4c[nH]c5ccc(O)cc45)c3C[C@H]2CN1C(=O)c1ccccc1`, for which the z-score was 0.236 in [1]; 0.412 (inactive) in test [2]; -1.18 (inactive) in test [3]; 1.07 (inactive) in [5]; -0.438 (inactive) in test [6]; 0.117 (inactive) in [7]. Besides, the z-score in [8] was 0.29 (inactive); in test [9] it was -1.27. The figures for the composite z-score in test [4] and in test [10] were -0.568 (inactive) and -0.0261, respectively.
Regarding `CCCC=C(CCC)[C@@H](NC(=O)OCC(C)C)c1ccccc1`, the z-score is -0.624 in test [1]; 1.08 (inactive) in test [2]; -0.863 (inactive) in test [3]; 2.77 (inactive) in test [5]; 0.396 (inactive) in test [6]; -0.526 (inactive) in test [7]. The z-score is -1.64 (inactive) in test [8] and 0.0342 in [9]. The values for the composite z-score in test [4] and in test [10] were -4.03 (inactive) and -0.0852, respectively.
As for `[N-]=[N+]=NCc1ccccc1[C@@H]1OC(c2ccc(OCCCO)cc2)=N[C@]1(CCS(=O)(=O)c1ccccc1)C(N)=O`, the z-score in test [1] is -0.493; in test [2], -0.583 (inactive); in [3], -0.163 (inactive); in test [5], -0.651 (inactive); in test [6], 0.573 (inactive); in [7] it was 0.0745 (inactive). In addition, the z-score is 0.859 (inactive) in [8] and 0.0529 in [9]. The composite z-score in test [4] was -0.449 (inactive); in test [10] it was 0.243.
Take `COc1ccc([Si](C)(C)[C@@H]2[C@@H](CC(=O)N3Cc4ccccc4C[C@H]3CO)O[C@]3(C(=O)N(Cc4cccc(N5CCC5=O)c4)c4ccccc43)[C@H]2C)cc1`: the z-score is -0.0715 in test [1]; 0.984 (inactive) in test [2]; -0.922 (inactive) in [3]; 2.04 (inactive) in test [5]; 1.38 (inactive) in [6]; 0.249 (inactive) in [7]. The z-score in [8] is -0.0051 (inactive); in test [9] it was -0.828. Besides, the composite z-score is -3.46 (inactive) in test [4] and 0.0819 in test [10].
For the compound `C=CC[C@@]1(C(=O)N2CCCCC2)N=C(c2ccc(OCCCO)cc2)O[C@@H]1c1ccccc1N=[N+]=[N-]`, the z-score is -0.355 in test [1]; -1.02 (inactive) in test [2]; -1.62 (inactive) in test [3]; 0.302 (inactive) in test [5]; 0.597 (inactive) in [6]; 0.985 (inactive) in [7]. In addition, the z-score is -0.682 (inactive) in test [8] and -0.963 in [9]. Besides, the composite z-score in test [4] is 0.479 (inactive); in test [10] it was 0.13.
Regarding `CC(C)OC(=O)C=C1C[C@@H](c2cccc(Cl)c2)O[C@@H](c2cccc(Cl)c2)O1`, the z-score was -0.307 in [1]; -2.84 (inactive) in test [2]; 0.147 (inactive) in test [3]; 0.959 (inactive) in [5]; -0.587 (inactive) in test [6]; -0.581 (inactive) in [7]. The z-score in [8] was 0.323 (inactive); in test [9], -1.03. The figures for the composite z-score in [4] and in [10] were -0.516 (inactive) and 0.0307, respectively.
Regarding `N#Cc1ccc(C(O)C2C=CC3C(=O)N(c4ccccc4)C(=O)C3N2Nc2ccccc2F)cc1` (stereo not given), the z-score in [1] was 1.46; in test [2], -2.13 (inactive); in [3], 0.55 (inactive); in test [5], 0.0083 (inactive); in [6], -0.402 (inactive); in [7] it was -0.227 (inactive). Moreover, the results for the z-score in [8] and in test [9] were 0.692 (inactive) and 0.148, respectively. In addition, the composite z-score is 0.775 (inactive) in test [4] and 0.205 in test [10].
As to `COc1ccc([Si](C)(C)[C@H]2[C@H](CC(=O)N3CCC[C@H]3CO)O[C@@]3(C(=O)N(Cc4cccc(N5CCOC5=O)c4)c4ccccc43)[C@@H]2C)cc1`, the z-score in test [1] is 0.22; in test [2], -0.338 (inactive); in [3], -0.133 (inactive); in [5], -0.249 (inactive); in test [6] it was 0.177 (inactive); in test [7], 0.181 (inactive). Also, the z-score in [8] is -0.109 (inactive); in test [9] it was -0.699. Moreover, the composite z-score in [4] was -3.32 (inactive); in test [10], -0.0839.
Take `CCC(CC)C(O)C1C=CC2C(=O)N(c3ccccc3)C(=O)C2N1Nc1ccccc1` (stereo not given): the z-score in test [1] is 1.48; in [2], -1.61 (inactive); in test [3], 0.33 (inactive); in test [5], 2.07 (inactive); in test [6] it was -0.166 (inactive); in test [7], 0.55 (inactive). In addition, the z-score in test [8] was 0.503 (inactive); in [9] it was 0.0861. Moreover, the composite z-score in test [4] is 0.246 (inactive); in [10], 0.212.
On to `CN1CCC(CCCO)=CC1c1cccs1` (stereo not given), for which the z-score was -0.34 in [1]; -0.158 (inactive) in test [2]; -0.838 (inactive) in test [3]; -0.377 (inactive) in test [5]; -0.842 (inactive) in [6]; 0.212 (inactive) in test [7]. For the same compound, the z-score in [8] is 0.0999 (inactive); in test [9], -0.707. Besides, the composite z-score in [4] was -0.404 (inactive); in test [10], -0.319.

The values above are taken from PubChem BioAssay.
